# Experimental data reported in PubChem BioAssay (NCATS).
# Results filed as inconclusive are left out. A number with no mark means an inactive call. The source made the active and inactive calls. The call rests on the fitted dose curve; in most records, active means well fitted inhibition curve with a large enough effect; inconclusive means small, poorly fitted or top-dose-only effect; inactive means no such curve, though single readings can be large or run the other way. Peptide text beside a SMILES is read from it. * marks the point of attachment. Hexanoyl = CCCCCC(=O)*
# Test: qHTS for ATAD5 Antagonist screened against the NCATS CANVASS Library (AID 1347370); further: nearly all actives have a fitted effect of over 65% in size
# Conditions: HEK293T-ATAD5-luc, 5-FUrd stimulated, luminescence, 16 h; series mostly up to 46.1 µM; activity change, negative = inhibition: at the top concentration
# Excerpt: Natural products and their derivatives continue to be wellsprings of nascent therapeutic potential. However, many laboratories have limited resources for biological evaluation, leaving their previously isolated or synthesized compounds largely or completely untested. To address this issue, the Canvass library of natural products was assembled (https://tripod.nih.gov/canvass), in collaboration with academic and industry researchers, for quantitative high-throughput screening (qHTS) across a diverse set of cell-based and biochemical assays. The pure (>85% purity by liquid chromatography/mass spectrometry [LC/MS]) Canvass library of 346 natural products were submitted by 45 academic laboratories and companies around the world. We collected pure natural products to circumvent deconvolution and structure elucidation due to time and resource limitations. The library was formatted into 1536-well plates and evaluated in 50 qHTS (in an 11-pnt concentration series) bioassays with broad scope of disease-relevant mechanisms. The resulting data set from 50 different assays was then systematically analyzed to identify overall trends and specific natural products with interesting biological activities. Reported herein are the results of each individual qHTS and their corresponding assay protocol. Human ATAD5 is a biomarker for identifying gentoxic compounds because ATAD5 protein levels increase post-transcriptionally in response to DNA damage. A cell-based assay is used to detect DNA damage inducers and genotoxic compounds as well. The assay is based upon a luciferase reporter gene under control of ATAD5 that has been stably integrated into HEK 293T cells. Luminescence intensity is proportional to ATAD5 expression. National Center for Advancing Translational Sciences (NCATS), Rockville, MD National Institute of Health (NIH), Bethesda, Maryland
# ATAD5 Agonist assay protocol: 1. In a 1536 well, tissue culture treated white solid bottom plates (Greiner Bio-One North America), 5 uL of HEK293T-ATAD5 cell solution (2000 cells / well) was dispensed using the Multidrop Combi dispenser (Thermo Fisher Scientific). 2. The assay plates were incubated for 5hr at 37C, 5% CO2 to allow the cells to acclimate and attach. 3. Compounds were pin transferred (~23 nL volume) to the assay plates via Wako Pin-tool (Wako Automation, Richmond VA) equipped with a 1536 pin head. The compounds were transferred to columns 5-48 resulting in a final concentration ranging from 0.16 nM to 103 uM. DMSO was pin transferred to columns 1-4 as controls. The compound / control transfer was followed by the addition of either 1 uL of culture medium (columns 1 and 3) or 10 uM final concentration of 5-Fluorouridine (5-FUrd; column 2, 4-48), a known stabilizer of ATAD5. 4. The assay plates were further incubated in the dark at 37C, 5% CO2 for 16hr. 5. To measure cell viability, 1uL of CellTiter-Fluor (Promega) reagent was then added to the assay plates (column 1-48, rows 1-32). The assay plates were incubated in the dark for 1hr at 37C, 5% CO2. 6. A first readout of fluorescence signal was acquired via the ViewLux (PerkinElmer) plate reader using filter sets for AFC (380-400nmEx/505Em) and 1 second exposure setting. 7. To measure ATAD5 activation, 4uL of Amplite Luciferase reagent (AAT Bioquest) was then added to the assay plates (column 1-48, rows 1-32). The assay plates were further incubated in the dark at room temperature for 30min. 8.#A second readout of luminescence signal was acquired via the ViewLux plate reader using a clear emission filter, 10 second exposure setting.
# On the % scale 0 is the no-effect control and ±100 the full control effect; potency means the concentration at half of the fitted maximal effect.
Compound,Potency,"activity change, negative = inhibition"
COc1ccc([C@@H]2c3cc4c(cc3C(=O)[C@H](C)C2C)OCO4)cc1OC (stereo not given in full),16.6 µM (active),–
COC(=O)c1cccc2oc(-c3cccc4oc(-c5c(C)cccc5O)nc34)nc12,8.31 µM (active),–
C=C1CCC2C(C)(C(=O)O)CCC(CC/C(C)=C/C(=O)NC(CCC(N)=O)C(=O)O)[C@@]2(C)C1 (stereo not given in full),–,-5.62%
C/C=C/[C@H]1[C@H]2C(=O)c3c(O)c(C)c(O)c(C)c3[C@]1(C(=O)O)C(=O)C=C2C,–,12.3%
C[C@@H]1CC[C@]2(C(=O)O)CC[C@]3(C)C(=C2[C@H]1C)CC[C@@H]1[C@@]2(C)CC[C@H](O)C(C)(C)[C@@H]2CC[C@]13C,–,8.71%
O=C1CC(c2ccc(O)cc2)Oc2cc(O)ccc21 (stereo not given),–,35.1%
C=C[C@@](C)(O)CC[C@@H]1[C@@]2(C)CCCC(C)(C)[C@@H]2CC[C@@]1(C)O,–,1.27%
C/C(=C\[C@@H](C)CC/C=C/CC/C=C/C(=O)O)[C@H](O)[C@H](C)C(=O)CCCC1CC(=O)NC(=O)C1,–,9.4%
C[C@H](c1cnc(N)[nH]1)c1ccc(O)c2[nH]cc(-c3cnc(-c4c[nH]c5ccccc45)c(=O)[nH]3)c12,–,-24.1%
COc1ccc([C@@H]2CC(=O)c3c(cc(O)c(C/C=C(\C)CCC=C(C)C)c3O)O2)cc1,–,-0.0168% [at 9.19 µM]
O=C1CC(c2ccc(O)cc2)Oc2ccccc21 (stereo not given),–,70.8%
CCCCCC(=O)N[C@@H](CC(C)C)C(=O)N[C@H](C=O)CCC(=O)O (Hexanoyl-Leu-Glu-aldehyde),–,11.2%
C[C@H]1CCC2(OC1)O[C@H]1C[C@H]3[C@@H]4CC(=O)[C@]5(O)C[C@H](O)CC[C@@]5(C)[C@H]4CC[C@@]3(C)[C@H]1[C@H]2C (stereo not given in full),–,-16.9%
COc1cc2ccc(=O)oc2c(O)c1O[C@@H]1O[C@H](CO)[C@@H](O)[C@H](O)[C@H]1O,–,-9.81% [at 27.5 µM]
C[C@]12CCC[C@](C)(C(=O)O)[C@@H]1CC[C@@]1(C)c3cocc3CC[C@H]21,–,-7.76%
C/C(=C\[C@H](C)C(=O)C[C@H](O)CC1CC(=O)NC(=O)C1)[C@@H]1OC(=O)CCCC/C=C/[C@@H](O)C[C@@H]1C,7.41 µM (active),–
C=C1[C@@]2(C)CC3C4(C)CCC(O)C(C)(C)C4CCC3(C)[C@]1(C(=O)OC)C(=O)C(C)(O)C2=O (stereo not given in full),–,-19.5%
CO[C@H]1/C=C/CCCCC(=O)O[C@@H](/C(C)=C/[C@H](C)C(=O)C[C@H](O)CC2CC(=O)NC(=O)C2)[C@@H](C)C1,20.9 µM (active),–
C=C(C)C(=O)O[C@H]1C[C@@]2(C)OC(=CC2=O)/C(C)=C\[C@H]2OC(=O)C(=C)[C@H]12,2.95 µM (active),–
CN1CC[C@@]2([C@@]34CCN(C)[C@@H]3Nc3ccccc34)c3ccccc3N[C@@H]12,–,2.62%

Compound,Potency,"activity change, negative = inhibition"
COC(=O)[C@]1([C@H]2CCC(=O)O2)CC(=O)c2c(O)cc(C)cc2O1,–,12.6%
COc1cc2c(cc1OC)[C@@H](c1ccc3c(c1)OCO3)C(C)[C@@H](C)C2=O (stereo not given in full),11.7 µM (active),–
CC(C)=CCC[C@]12c3cc4c(cc3CC[C@@]1(C)[C@H](C)CC[C@@H]2O)[nH]c1ccccc14,–,-15.1%
O=C(OC[C@H]1O[C@@H](OC(=O)c2cc(O)c(O)c(O)c2)[C@H](OC(=O)c2cc(O)c(O)c(O)c2)[C@@H](OC(=O)c2cc(O)c(O)c(O)c2)[C@@H]1OC(=O)c1cc(O)c(O)c(O)c1)c1cc(O)c(O)c(O)c1,–,-21.1%
CN1CC[C@]23c4ccccc4N[C@H]1[C@]21CCN(C)[C@H]3Nc2ccccc21,–,0%
C/C(=C\[C@H](C)C(=O)C[C@H](O)CC1CC(=O)NC(=O)C1)[C@@H]1OC(=O)CCCC/C=C/C[C@@H](O)[C@@H]1C,8.31 µM (active),–
CO[C@H]1[C@@H](OC(=O)/C(C)=C\[C@@H]2O[C@@H]2[C@H]2O[C@H]2C)[C@H](O)[C@H](OCC23C[C@@H]4[C@H](C)CC[C@H]4C4(C=O)CC2C=C(C(C)C)C34C(=O)O)O[C@@H]1C (stereo not given in full),–,-6.84%
C=C(C)CC[C@H](Cc1c(O)cc(O)c2c1O[C@H](c1ccc(O)cc1)CC2=O)C(=C)C,23.4 µM (active),–
CC1(C)CC[C@]2(CO)CC[C@]3(C)C(=CCC4[C@@]5(C)CC[C@H](O)C(C)(C)C5CC[C@]43C)C2C1 (stereo not given in full),–,-9.76%
COC(=O)[C@@]1(C)CCC[C@]2(C)c3cc(OC)ccc3CC[C@@H]12,–,-7.06%
COC(=O)C1=C[C@]23C[C@@H](C)CC[C@@H]2[C@@]2(C)CC[C@@H](C(C)C)[C@@](O)(O3)[C@@H]12,–,2.1%
CC(C)=CCCC(C)(O)[C@H]1CC=C(C)C(O)C1 (stereo not given in full),–,-9.84%
Cc1occ2c1C(=O)c1c(cc(O)c(O)c1O)C2=O,–,-24.1%
C[C@]12CC[C@]3(C1)[C@H](CC2=O)C[C@@H](OC(=O)c1ccccc1)[C@H]1[C@](C)(C(=O)O)CCC[C@@]13C,–,-3.75%
C=C1CC[C@@H](O[C@H]2C[C@@](O)([C@H](C)NC(=O)c3[nH]c(C)c(Cl)c3Cl)[C@H](O)[C@@H](C)O2)[C@@H]2C=C[C@H](C)C(/C(O)=C3/C(=O)[C@H](C(C)C)N([C@@H]4O[C@H](C)[C@H](OC(N)=O)[C@H](OC(C)=O)[C@@H]4OC)C3=O)[C@@H]12 (stereo not given in full),–,-19.1%
C[C@@]12C[C@@H](C[C@@H]3C(=O)O[C@@H](c4ccoc4)[C@H](OC(=O)c4ccccc4)[C@@H]31)OC2=O,–,-9.49%
C=C[C@]1(C)CC[C@@H]([C@H](C)C(=O)CC=C(C)C)O1,–,-10.2%
CC(CCC[C@]1(C)C(=O)C=C[C@@]23C[C@]4(C)O[C@@H](C[C@@H]4[C@H]2O)C31)C(=O)O (stereo not given in full),–,10.2%
COc1cc(/C=C/C(=O)OC[C@@H](Cc2ccc(O)c(OC)c2)[C@@H](COC(=O)/C=C/c2ccc(O)c(OC)c2)Cc2ccc(O)c(OC)c2)ccc1O,1.48 µM (active),–
C=C[C@](Cl)(CBr)CCC=C(C)C,–,-4.44%
